Laboratory results taken from the supplement of paper PMC8728848.
About 410 targets per protein were measured; listed, in parts, are those with the strongest signals and a random draw of the rest.

Legend:
Test in all cases: glycan array binding signal (z-score within array); higher = stronger binding
Conditions in all cases: glycan notation: IUPAC condensed, linker removed
Fuc(a1-2)Gal(b1-3)GlcNAc = target: Fuc(a1-2)Gal(b1-3)GlcNAc
Outline: (§1)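 The binding signal is a Z-score computed within each array. Data were drawn from 3228 arrays in the Consortium for Functional Glycomics database, restricted to those with a known protein sequence. Scores were averaged over arrays of the same protein sequence at different concentrations or buffers, and over linkers, and negative values can be taken as non-binding.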

[1] = target: Fuc(a1-2)[GalNAc(a1-3)]Gal(b1-3)GlcNAc
Outline: as §1

[2] = target: Fuc(a1-3)[GalNAc(b1-4)]GlcNAc
Outline: as §1

Gal(a1-4)Gal(b1-4)Glc = target: Gal(a1-4)Gal(b1-4)Glc
Outline: as §1

Gal(a1-4)GlcNAc = target: Gal(a1-4)GlcNAc
Outline: as §1

[3] = target: Gal(b1-3)GlcNAc(b1-3)Gal(b1-4)GlcNAc
Outline: as §1

[4] = target: Gal(b1-3)[Fuc(a1-4)]GlcNAc(b1-3)Gal(b1-3)[Fuc(a1-4)]GlcNAc
Outline: as §1

[5] = target: Gal(b1-4)GlcNAc(a1-6)Gal(b1-4)GlcNAc
Outline: as §1

Gal3S(b1-4)Glc = target: Gal3S(b1-4)Glc
Outline: as §1

Gal4S(b1-4)GlcNAc = target: Gal4S(b1-4)GlcNAc
Outline: as §1

GalNAc(a1-3)GalNAc = target: GalNAc(a1-3)GalNAc
Outline: as §1

Glc(a1-6)Glc(a1-6)Glc = target: Glc(a1-6)Glc(a1-6)Glc
Outline: as §1

GlcA(b1-3)GlcNAc = target: GlcA(b1-3)GlcNAc
Outline: as §1

[6] = target: GlcNAc(b1-2)Gal(b1-3)GalNAc
Outline: as §1

GlcNAc(b1-3)Gal = target: GlcNAc(b1-3)Gal
Outline: as §1

[7] = target: GlcNAc(b1-4)Gal(b1-4)GlcNAc
Outline: as §1

[8] = target: GlcNAc(b1-4)[GlcNAc(b1-6)]GalNAc
Outline: as §1

GlcNAc3Prop(b1-4)GlcNAc = target: GlcNAc3Prop(b1-4)GlcNAc
Outline: as §1

Man(a1-3)[Man(a1-6)]Man = target: Man(a1-3)[Man(a1-6)]Man
Outline: as §1

[9] = target: Man(a1-3)[Man(a1-6)]Man(a1-6)[Man(a1-2)Man(a1-3)]Man(b1-4)GlcNAc(b1-4)GlcNAc
Outline: as §1

[10] = target: Neu5Ac(a2-3)Gal(b1-3)GlcNAc6S
Outline: as §1

[11] = target: Neu5Ac(a2-3)Gal(b1-3)[Fuc(a1-4)]GlcNAc(b1-3)Gal(b1-4)[Fuc(a1-3)]GlcNAc
Outline: as §1

[12] = target: Neu5Ac(a2-3)Gal(b1-4)[Fuc(a1-3)]GlcNAc(b1-6)[Gal(b1-3)]GalNAc
Outline: as §1

[13] = target: Neu5Ac(a2-6)Gal(b1-4)GlcNAc(b1-2)Man(a1-3)[GlcNAc(b1-2)Man(a1-6)]Man(b1-4)GlcNAc(b1-4)GlcNAc
Outline: as §1

[14] = target: Neu5Ac(a2-6)Gal(b1-4)GlcNAc(b1-2)Man(a1-3)[Neu5Ac(a2-6)Gal(b1-4)GlcNAc(b1-2)Man(a1-6)]Man(b1-4)GlcNAc(b1-4)GlcNAc
Outline: as §1

[15] = target: Neu5Ac(a2-6)Gal(b1-4)GlcNAc(b1-2)Man(a1-6)[Gal(b1-4)GlcNAc(b1-2)Man(a1-3)]Man(b1-4)GlcNAc(b1-4)GlcNAc
Outline: as §1

[16] = target: Neu5Ac(a2-6)Gal(b1-4)GlcNAc(b1-3)Gal(b1-4)[Fuc(a1-3)]GlcNAc(b1-3)Gal(b1-4)[Fuc(a1-3)]GlcNAc
Outline: as §1

[17] = target: Neu5Ac(a2-8)Neu5Ac(a2-8)Neu5Ac(a2-3)Gal(b1-4)Glc
Outline: as §1

[18] = target: Fuc(a1-3)[Gal(b1-4)]GlcNAc(b1-4)Gal(b1-4)[Fuc(a1-3)]GlcNAc
Outline: as §1

[19] = target: Gal(b1-3)GlcNAc(b1-3)Gal(b1-4)Glc
Outline: as §1

[20] = target: Gal(b1-3)[Fuc(a1-4)]GlcNAc
Outline: as §1

[21] = target: Gal(b1-3)[Neu5Ac(a2-6)]GalNAc
Outline: as §1

[22] = target: Gal(b1-3)[Neu5Ac(a2-6)]GlcNAc(b1-6)Gal(b1-4)Glc
Outline: as §1

[23] = target: Gal(b1-3)[Neu5Ac(b2-6)]GalNAc
Outline: as §1

[24] = target: Gal(b1-4)GalNAc(a1-3)[Fuc(a1-2)]Gal(b1-4)GlcNAc
Outline: as §1

[25] = target: Gal(b1-4)GlcNAc(b1-6)Gal(b1-4)GlcNAc(b1-6)GalNAc
Outline: as §1

Gal6S(b1-4)Glc = target: Gal6S(b1-4)Glc
Outline: as §1

Glc(b1-6)Glc = target: Glc(b1-6)Glc
Outline: as §1

[26] = target: GlcNAc(b1-2)Man(a1-3)[GlcNAc(b1-2)Man(a1-6)]Man(b1-4)GlcNAc(b1-4)GlcNAc
Outline: as §1

[27] = target: Neu5Ac(a2-3)Gal(b1-4)GlcNAc(b1-3)Gal(b1-4)GlcNAc
Outline: as §1

[28] = target: Neu5Ac(a2-3)Gal(b1-4)[Fuc(a1-3)]GlcNAc(b1-3)Gal(b1-4)[Fuc(a1-3)]GlcNAc(b1-3)Gal(b1-4)[Fuc(a1-3)]GlcNAc
Outline: as §1

[29] = target: Neu5Ac(a2-6)GalNAc(b1-4)GlcNAc
Outline: as §1

[30] = target: Neu5Ac(a2-8)Neu5Ac(a2-8)Neu5Ac(a2-8)Neu5Ac(a2-3)[GalNAc(b1-4)]Gal(b1-4)Glc
Outline: as §1

B1: Regenerating Gene I (Homo sapiens), P05451 (protein)
chain: MAQTSSYFMLISCLMFLSQSQGQEAQTELPQARISCPEGTNAYRSYCYYFNEDRETWVDADLYCQNMNSGNLVSVLTQAEGAFVASLIKESGTDDFNVWIGLHDPKKNRRWHWSSGSLVSYKSWGIGAPSSVNPGYCVSLTSSTGFQKWKDVPCEDKFSFVCKFKN
glycan array binding signal (z-score) (Fuc(a1-2)Gal(b1-3)GlcNAc): 0.417 | glycan array binding signal (z-score) [1]: -0.479 | glycan array binding signal (z-score) [2]: 0.315 | glycan array binding signal (z-score) (Gal(a1-4)Gal(b1-4)Glc): 3.58 | glycan array binding signal (z-score) (Gal(a1-4)GlcNAc): 0.102 | glycan array binding signal (z-score) [3]: -0.537 | glycan array binding signal (z-score) [4]: -0.396 | glycan array binding signal (z-score) [5]: 0.071 | glycan array binding signal (z-score) (Gal3S(b1-4)Glc): 0.272 | glycan array binding signal (z-score) (Gal4S(b1-4)GlcNAc): 0.291 | glycan array binding signal (z-score) (GalNAc(a1-3)GalNAc): -0.588 | glycan array binding signal (z-score) (Glc(a1-6)Glc(a1-6)Glc): -0.118 | glycan array binding signal (z-score) (GlcA(b1-3)GlcNAc): 0.836 | glycan array binding signal (z-score) [6]: -0.206 | glycan array binding signal (z-score) (GlcNAc(b1-3)Gal): -0.215 | glycan array binding signal (z-score) [7]: 2.18 | glycan array binding signal (z-score) [8]: 1.91 | glycan array binding signal (z-score) (GlcNAc3Prop(b1-4)GlcNAc): -0.533 | glycan array binding signal (z-score) (Man(a1-3)[Man(a1-6)]Man): 7.74 | glycan array binding signal (z-score) [9]: -0.594 | glycan array binding signal (z-score) [10]: -0.09 | glycan array binding signal (z-score) [11]: 5.84 | glycan array binding signal (z-score) [12]: -0.128 | glycan array binding signal (z-score) [13]: -0.412 | glycan array binding signal (z-score) [14]: -0.473 | glycan array binding signal (z-score) [15]: -0.33 | glycan array binding signal (z-score) [16]: -0.304 | glycan array binding signal (z-score) [17]: -0.596

B2: LKPARMA (Neurospora crassa) (protein)
chain: MSFHVTAEDARRIEVRDNRTILFARLRREDGEWNDASYELDQIIGNNDGHFQWGGGQNFTETAEDIRFHPKEGAAEQPILRARLRDCNGEFHDRDVNLTEIVENVNGEFQAKF
glycan array binding signal (z-score) (Fuc(a1-2)Gal(b1-3)GlcNAc): -0.25 | glycan array binding signal (z-score) [18]: -0.077 | glycan array binding signal (z-score) [19]: 4.93 | glycan array binding signal (z-score) [3]: -0.249 | glycan array binding signal (z-score) [20]: -0.251 | glycan array binding signal (z-score) [21]: -0.234 | glycan array binding signal (z-score) [22]: 5.09 | glycan array binding signal (z-score) [23]: -0.251 | glycan array binding signal (z-score) [24]: -0.149 | glycan array binding signal (z-score) [25]: -0.252 | glycan array binding signal (z-score) (Gal6S(b1-4)Glc): -0.252 | glycan array binding signal (z-score) (Glc(a1-6)Glc(a1-6)Glc): 7.12 | glycan array binding signal (z-score) (Glc(b1-6)Glc): 6.76 | glycan array binding signal (z-score) [26]: -0.251 | glycan array binding signal (z-score) [27]: -0.235 | glycan array binding signal (z-score) [28]: -0.212 | glycan array binding signal (z-score) [29]: -0.252 | glycan array binding signal (z-score) [30]: -0.248
